High-throughput results from PubChem BioAssay.
Shown are actives, neighbours in structure and some others; about 2.1% of the full set was active somewhere.
HIV Env fusion = inhibitors of HIV Env-mediated cell fusion. AID 651610. HeLa-JRFL Env/CEM21 cell fusion, luciferase. inhibition, % at 12.3 µM. actives 1.1% (n = 360,000);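 active = mean replicate inhibition score of at least 50 and every replicate individually at or above 50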
MLL AF4-AF9 inh = blocks AF4 peptide binding to human AF9 | AlphaScreen, biotin-AF4 peptide binding to FLAG-AF9 | inhibition, % at 10 µM | actives 0.47% (n = 350,000);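 active = every replicate reaching a set inhibition limit, whatever the replicate mean, cut at about 25% in these data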
INS-1E GSIS act = primary screen for activators of insulin secretion dependent on glucose, INS-1E cells, GLuc reporter luminescence; INS-1E GLuc reporter insulin secretion, 2-3 h; activation, % at 16.6 µM; actives 0.61% (n = 370,000); AID 743287;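 active = lowest replicate activation of at least 40%, so every replicate reaches that level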
PGC1a acetyl inh = lowers PGC1a acetylation signal in U2OS cells | AlphaScreen anti-acetyl-lysine; with virally co-expressed GCN5 acetyltransferase | inhibition, % at 15.6 µM | actives 0.17% (n = 350,000) | AID 651687;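 active = every replicate shows inhibition of at least 40%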
NSD2 HMT inh = blocks human histone methyltransferase NSD2; O96028; NSD2 peptide methylation, AlphaScreen, 120 min; inhibition, % at 12.5 µM; actives 0.54% (n = 310,000); in the data active = inhibition above about 50%
Target sequence (O96028 whole entry, looked up): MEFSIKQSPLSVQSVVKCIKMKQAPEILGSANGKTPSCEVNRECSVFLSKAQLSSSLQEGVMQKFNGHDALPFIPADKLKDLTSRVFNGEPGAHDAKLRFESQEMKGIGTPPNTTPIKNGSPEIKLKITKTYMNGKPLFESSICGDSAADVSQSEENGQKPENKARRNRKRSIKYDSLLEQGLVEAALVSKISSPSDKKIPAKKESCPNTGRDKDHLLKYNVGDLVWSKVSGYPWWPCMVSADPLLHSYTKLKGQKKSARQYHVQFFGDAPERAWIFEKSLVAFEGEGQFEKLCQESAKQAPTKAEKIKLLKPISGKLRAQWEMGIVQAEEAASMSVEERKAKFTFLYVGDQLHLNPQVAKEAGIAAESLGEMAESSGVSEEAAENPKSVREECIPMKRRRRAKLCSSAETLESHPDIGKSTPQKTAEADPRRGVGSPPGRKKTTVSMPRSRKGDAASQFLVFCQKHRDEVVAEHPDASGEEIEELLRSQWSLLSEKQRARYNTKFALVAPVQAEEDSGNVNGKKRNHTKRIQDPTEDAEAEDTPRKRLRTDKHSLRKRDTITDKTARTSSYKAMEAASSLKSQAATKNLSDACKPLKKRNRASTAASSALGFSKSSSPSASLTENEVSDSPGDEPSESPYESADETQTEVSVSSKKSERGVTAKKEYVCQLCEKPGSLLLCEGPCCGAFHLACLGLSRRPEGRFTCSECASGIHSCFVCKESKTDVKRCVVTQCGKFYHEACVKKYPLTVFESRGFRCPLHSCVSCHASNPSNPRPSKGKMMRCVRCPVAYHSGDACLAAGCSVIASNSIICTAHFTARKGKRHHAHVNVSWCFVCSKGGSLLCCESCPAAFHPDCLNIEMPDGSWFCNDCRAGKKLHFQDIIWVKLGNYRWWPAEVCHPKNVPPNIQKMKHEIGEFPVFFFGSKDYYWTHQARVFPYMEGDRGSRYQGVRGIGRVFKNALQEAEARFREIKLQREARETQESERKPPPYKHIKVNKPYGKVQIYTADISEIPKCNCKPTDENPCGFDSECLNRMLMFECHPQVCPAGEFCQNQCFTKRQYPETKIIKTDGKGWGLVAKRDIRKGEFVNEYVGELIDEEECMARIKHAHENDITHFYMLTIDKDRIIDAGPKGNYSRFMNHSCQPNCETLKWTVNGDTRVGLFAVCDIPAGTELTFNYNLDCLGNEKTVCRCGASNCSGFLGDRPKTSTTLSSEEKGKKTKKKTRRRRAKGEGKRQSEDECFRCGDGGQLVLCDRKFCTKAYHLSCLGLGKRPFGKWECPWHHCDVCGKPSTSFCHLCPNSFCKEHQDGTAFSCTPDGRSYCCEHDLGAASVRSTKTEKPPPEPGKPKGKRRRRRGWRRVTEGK
Hits are given with their value; [ ] = remark or other dose.

C[C@H](CO)N1C[C@H](C)[C@H](CN(C)S(=O)(=O)c2ccccc2)Oc2ncc(/C=C/c3ccccc3)cc2C1=O was read as HIV Env fusion 73.7[16.7 µM], MLL AF4-AF9 inh inactive, INS-1E GSIS act inactive and PGC1a acetyl inh inactive.
C[C@@H]1CN([C@@H](C)CO)C(=O)c2c(c3ccccc3n2C)-c2ccccc2CO[C@@H]1CN(C)S(=O)(=O)c1cccc(C#N)c1 was read as HIV Env fusion inactive, MLL AF4-AF9 inh inactive, INS-1E GSIS act inactive and PGC1a acetyl inh inactive.
Cc1cc(N2CCN(Cc3ccccc3)CC2)n2nc(C)c(-c3ccccc3)c2n1 was read as HIV Env fusion 63.3, PGC1a acetyl inh inactive and NSD2 HMT inh inactive.
Screening O=C(C[C@H]1C[C@@H]2c3cc(NC(=O)NC4CCCCC4)ccc3O[C@@H]2[C@@H](CO)O1)NC1CCCCC1 returned INS-1E GSIS act inactive.
Screening CCCc1ccc(C(=O)N2CCN(c3ccccc3OCC)CC2)cc1 returned MLL AF4-AF9 inh inactive, INS-1E GSIS act inactive, PGC1a acetyl inh inactive and NSD2 HMT inh inactive.
`COc1ccc(CN(C)C[C@@H]2OCCCC[C@H](C)Oc3ccc(NC(=O)Nc4ccc5c(c4)OCO5)cc3C(=O)N([C@H](C)CO)C[C@H]2C)cc1` gave HIV Env fusion inactive, MLL AF4-AF9 inh 25, INS-1E GSIS act inactive and PGC1a acetyl inh inactive.
Cc1ccc(C(=O)n2nc(-c3cccnc3)nc2N)cc1 was read as HIV Env fusion inactive, INS-1E GSIS act 72, PGC1a acetyl inh inactive and NSD2 HMT inh inactive.
Nc1nc2ccccc2n1Cc1ccc(Cl)c(Cl)c1 was read as HIV Env fusion inconclusive, MLL AF4-AF9 inh inactive, INS-1E GSIS act inactive and NSD2 HMT inh inactive.
Screening COc1cc(/C=N/NS(=O)(=O)c2ccc3ccccc3c2)ccc1OCc1ccc(C(=O)O)cc1 returned HIV Env fusion inactive, MLL AF4-AF9 inh inactive, INS-1E GSIS act inactive, PGC1a acetyl inh inactive and NSD2 HMT inh inactive.
Screening COc1ccccc1-c1c(C)nn2c(-c3ccccc3)cc(C)nc12 returned HIV Env fusion inactive, MLL AF4-AF9 inh 26.5, INS-1E GSIS act inactive, PGC1a acetyl inh inactive and NSD2 HMT inh inactive.
`Clc1ccccc1/C=N/Nc1cc(N2CCOCC2)ncn1` gave HIV Env fusion inactive, MLL AF4-AF9 inh inactive and NSD2 HMT inh inactive.
For Cc1nc2sc(C(c3ccco3)N3CCC(Cc4ccccc4)CC3)c(O)n2n1 (stereo not given) the results were HIV Env fusion 82, MLL AF4-AF9 inh inactive, INS-1E GSIS act inactive and PGC1a acetyl inh inactive.
Screening COC(=O)[C@@]1(Cc2ccccc2)[C@H]2C(=O)N(Cc3ccccc3)C(=O)[C@H]2[C@H]2CN=C(SCc3ccc(C#N)cc3)N21 returned HIV Env fusion 69.2, MLL AF4-AF9 inh inactive, INS-1E GSIS act inactive and PGC1a acetyl inh inactive.
For COc1ccc2nc(C)cc(Sc3nc4ccccc4s3)c2c1 the results were HIV Env fusion 58, MLL AF4-AF9 inh inactive, INS-1E GSIS act inactive and PGC1a acetyl inh inactive.
For Cc1ccc(NS(=O)(=O)c2cc(C(=O)NCCSC3CCCCC3)ccc2C)cc1 the results were HIV Env fusion 55, INS-1E GSIS act inactive, PGC1a acetyl inh inactive and NSD2 HMT inh inactive.
For C[C@H]1CN([C@@H](C)CO)C(=O)c2ccccc2-c2ccccc2CO[C@H]1CN(C)S(=O)(=O)c1ccc(Cl)cc1 the results were HIV Env fusion 55.4[16.7 µM], MLL AF4-AF9 inh inactive, INS-1E GSIS act inactive and PGC1a acetyl inh inactive.
For C=CCOC(=O)C1=C(C)NC(SCC(=O)Nc2ccc(C)c(Cl)c2)=C(C#N)C1c1ccco1 (stereo not given) the results were HIV Env fusion 55.4, PGC1a acetyl inh inactive and NSD2 HMT inh inactive.
Screening COc1ccc(N2CCN(C(c3ccco3)c3sc4nc(C)nn4c3O)CC2)cc1 (stereo not given) returned HIV Env fusion inactive, MLL AF4-AF9 inh inactive, INS-1E GSIS act inactive and NSD2 HMT inh inactive.
CCNc1nn2ccccc2c1/C=C(\C#N)C(=O)OCC was read as HIV Env fusion inactive, MLL AF4-AF9 inh inactive, INS-1E GSIS act 66, PGC1a acetyl inh inactive and NSD2 HMT inh inactive.
`Cc1ccc(S(=O)(=O)Nc2cccc3c2O[C@H](CN(C)Cc2ccc(Cl)c(Cl)c2)[C@H](C)CN([C@@H](C)CO)C3=O)cc1` gave MLL AF4-AF9 inh inactive, INS-1E GSIS act inactive and PGC1a acetyl inh inactive.
CC(C)CC(=O)N1CCC(C(=O)NCC2COc3ccccc3O2)CC1 (stereo not given) was read as NSD2 HMT inh inactive.
Screening CCOc1ccc(-c2c(C(=O)N/N=C(\C)c3cccs3)nnn2-c2nonc2N)cc1 returned HIV Env fusion inactive, MLL AF4-AF9 inh inactive, INS-1E GSIS act inactive, PGC1a acetyl inh inactive and NSD2 HMT inh inactive.
`COC(=O)[C@@]1(C)[C@H]2C(=O)N(Cc3ccccc3)C(=O)[C@H]2[C@H]2CN=C(SCc3ccccc3)N21` gave HIV Env fusion 77.1, MLL AF4-AF9 inh inactive, INS-1E GSIS act inactive and PGC1a acetyl inh inactive.
Screening O=C(/C=C/c1ccccc1)NC(NC(=S)Nc1ccc(Cl)cc1)C(Cl)(Cl)Cl (stereo not given) returned HIV Env fusion 61 and PGC1a acetyl inh inactive.
For CC1=C/C(=C\c2ccc(Br)o2)C(=O)O1 the results were HIV Env fusion inactive, MLL AF4-AF9 inh inactive, INS-1E GSIS act inactive and NSD2 HMT inh 98.
`O=C(Nc1ccccc1N1CCN(C(=O)c2ccc(Cl)cc2)CC1)c1cc(Br)ccc1Cl` gave HIV Env fusion inactive and NSD2 HMT inh inactive.
Screening COc1cccc(S(=O)(=O)N(C)C[C@H]2Oc3cc(C4=CCCC4)ccc3S(=O)(=O)N([C@@H](C)CO)C[C@H]2C)c1 returned HIV Env fusion 110[16.7 µM], MLL AF4-AF9 inh inactive, INS-1E GSIS act inactive and PGC1a acetyl inh inactive.
`Cc1ccc(NC2=C(NCCO)C(=O)c3ccccc3C2=O)cc1` gave HIV Env fusion inactive, INS-1E GSIS act inactive and NSD2 HMT inh 65.2.
`CCOc1cccc(C(=O)N(Cc2cccc(F)c2)C2CCS(=O)(=O)C2)c1` (stereo not given) gave HIV Env fusion inactive, MLL AF4-AF9 inh inactive, INS-1E GSIS act inactive, PGC1a acetyl inh inactive and NSD2 HMT inh inactive.
Screening CCOC(=O)CC1=NN(c2ccccc2)C(=O)/C1=C\c1ccc(N(C)C)cc1 returned HIV Env fusion inactive, MLL AF4-AF9 inh inactive, INS-1E GSIS act inactive, PGC1a acetyl inh inactive and NSD2 HMT inh inactive.
For O=C(NCCS(=O)(=O)N1CCN(c2ccccc2)CC1)c1ccc(Br)o1 the results were HIV Env fusion inactive, MLL AF4-AF9 inh inactive, INS-1E GSIS act inactive, PGC1a acetyl inh inactive and NSD2 HMT inh inactive.
`O=C(Nc1ccc(Oc2ccccc2)cc1)C1CCN(c2c3c(nc4ncnn24)CCC3)CC1` gave HIV Env fusion 103, PGC1a acetyl inh inactive and NSD2 HMT inh inactive.
Screening COc1ccc(NC(=O)COc2ccccc2C(=O)NCC(c2ccccc2)N(C)C)cc1Cl (stereo not given) returned HIV Env fusion inactive, MLL AF4-AF9 inh inactive, INS-1E GSIS act inactive, PGC1a acetyl inh inactive and NSD2 HMT inh inactive.
COc1ccc(-n2c(-c3ccc(Cl)cc3)c[nH]c2=S)cc1 was read as HIV Env fusion inactive, MLL AF4-AF9 inh inactive, INS-1E GSIS act 200, PGC1a acetyl inh inactive and NSD2 HMT inh inactive.
CCc1nnc(NC(=O)Nc2ccc(Cl)cc2)s1 was read as HIV Env fusion inactive, MLL AF4-AF9 inh inactive, INS-1E GSIS act inactive and NSD2 HMT inh inactive.
